D1 potentiator = potentiators of human D1 dopamine receptor; P21728; HEK293 TREx D1 cells, calcium flux, dopamine EC20 potentiation; potentiation, % at 10 µM; 360,000 tested, 0.036% active; AID 504651; in the data active = potentiation above about 30%
TRHR ag = TRH receptor (human) agonism. P34981. activation, % at 2 µM. 360,000 tested, 0.18% active. TRHR cells, calcium flux fluo-8, FDSS agonist mode
Target sequence (P34981 whole entry, looked up): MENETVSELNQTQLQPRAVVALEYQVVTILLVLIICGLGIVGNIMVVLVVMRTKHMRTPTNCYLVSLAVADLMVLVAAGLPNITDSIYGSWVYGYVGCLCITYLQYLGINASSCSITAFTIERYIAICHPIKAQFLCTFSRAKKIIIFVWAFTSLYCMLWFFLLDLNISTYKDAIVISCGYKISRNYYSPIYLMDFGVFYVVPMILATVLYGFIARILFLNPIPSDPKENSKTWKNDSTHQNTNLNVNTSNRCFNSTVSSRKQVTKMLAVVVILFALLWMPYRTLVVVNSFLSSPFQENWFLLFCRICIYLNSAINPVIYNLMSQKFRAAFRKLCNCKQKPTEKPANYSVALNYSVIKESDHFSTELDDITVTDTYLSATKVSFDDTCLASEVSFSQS
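Agonist-mode FDSS calcium read (Ex 480/Em 530, 1 s cycles) in 1536-well TRHR cells with fluo-8 dye, after 10-cycle baseline and 23 nL compound addition; TRH at EC20 (10 nM final) added afterwards for the enhancer phase.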
D1 ag = agonists of human D1 dopamine receptor | P21728 | HEK293 T-REx D1 cells, calcium flux, agonist mode | activation, % at 2 µM | 360,000 tested, 1% active
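Agonism was scored from calcium flux recorded over 180 s (1 read/s) after pintool compound addition, following a 10-cycle baseline. Cells were inducible force-coupled HEK293 TREx D1, plated overnight at 30 C and loaded with no-wash calcium dye.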
TRHR PAM = TRH receptor (human) allosteric enhancement. P34981. TRHR cells, fluo-8 calcium fluorescence, EC20 TRH enhancement. enhancement, % at 2 µM. 360,000 tested, 0.66% active; in the data active = enhancement above about 30%
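TRHR-expressing cells loaded with fluo-8 calcium dye were read kinetically (ex 480/em 530) during compound addition, then stimulated with an EC20 of TRH (10 nM final). Enhancement of the Gq-mediated intracellular calcium response was scored.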
Epigenetic derep = regulators of epigenetic silencing causing reporter derepression in mouse cells. murine LDR cells, GFP reporter derepression, 30 h. Potency, µM (titrated, usually from 53.9 µM), hits mostly activators. 280,000 tested, 0.2% active; active = well fitted activation curve with a large enough effect; note: nearly all actives have a fitted effect of over 60% in size
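Reporter derepression read as number of fluorescent GFP-positive objects, 20-120 um in size, counted by laser-scanning cytometer. Mouse LDR line with an epigenetically silenced CMV-GFP locus; compound incubation 30 h, 37 C.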
D1 antagonist = human D1 dopamine receptor antagonism; P21728; HEK293 TREx D1 cells, calcium flux, dopamine EC80; active compounds read low; activity change, negative = inhibition, % at 10 µM; 360,000 tested, 3.2% active; AID 504652; in the data active = activity change below about -30%
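Tetracycline-induced HEK293 T-REx cells with force-coupled D1 receptor were loaded with a no-wash calcium dye. Compound was added after a 10 s baseline and read kinetically for 180 s; EC80 dopamine was then added and calcium flux followed another 180 s.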
Large screens that a line does not name were inactive; ! = a repeat was not active. In the library only some 4.6% were active in any assay of this set; here they are far more common. Cut-off read from the data, not from the text of the source, unless noted: active = activation above about 30%; inactive = the rest.

CCOC(=O)Cn1nnnc1CN(Cc1ccccc1)Cc1cc2cc(CC)ccc2[nH]c1=O	D1 antagonist -39.2
CC(C)(C)NC(=O)CSc1nnnn1C(C)(C)C	D1 antagonist -38
COc1ccc(OC)c(-c2csc(NC(=O)Cc3ccccc3F)n2)c1	TRHR PAM 32 (no result: Epigenetic derep)
Cc1ccc(C(=O)c2cc3c(cc2N)OCCO3)cc1	D1 antagonist -76
COC(=O)c1ccc(CSc2ccc3nnc(-c4cccc(F)c4)n3n2)o1	D1 antagonist -30
O=C(COC(=O)c1cccc(O)c1)NC(=O)Cc1ccccc1	D1 ag 32.6 (no result: Epigenetic derep)
O=C(Nc1ccc(S(=O)(=O)N2CCN(Cc3ccccc3)CC2)cc1)c1cnccn1	D1 antagonist -36
C=C(C)c1cc2c(s1)c1cnn(Cc3ccccc3F)c(=O)c1n2C	none (no result: Epigenetic derep)
Cc1cc2c(N=O)c(NO)ccc2[nH]1	Epigenetic derep 16µM
O=C(c1ccc2c(Cl)c3c(nc2c1)CCCC3)N1CCN(c2ccc(Cl)cc2)CC1	none
Cc1c(C(=O)N2CCCC2)oc2c1-c1nn(CC(=O)NCCCN3CCCCC3C)cc1CC2 (centres undefined)	none (no result: Epigenetic derep)
NNC(=O)C=C1CCN(c2ncc(C(F)(F)F)cc2Cl)CC1	none
C=Cc1ccc(Cn2c(=O)n(-c3ccc(C)cc3)c(=O)c3c2c2cc(OC)ccc2n3C)cc1	none
Cc1cc(C)n2c(SCC(=O)NCc3ccco3)nnc2n1	D1 antagonist -59
CC(C)c1ccc(C2NC(=O)CCC2[N+](=O)[O-])cc1 (centres undefined)	none
CN(CC(=O)Nc1ccc(OC(F)(F)F)cc1)C(=O)/C=C/c1cc2c(cc1[N+](=O)[O-])OCO2	D1 antagonist -49 (no result: Epigenetic derep)
O=[N+]([O-])c1ccc(N2CCN(c3ccccc3O)CC2)cc1	none (no result: Epigenetic derep)
Cc1c(C(=O)N(C)C)sc2c1c(=O)n(-c1ccc(Cl)c(Cl)c1)c(=O)n2CC(=O)C(C)(C)C	none
COc1ccc(N2C(=O)CS(=O)(=O)C23C(=O)N(Cc2ccc(F)cc2)c2ccc(C)cc23)cc1 (centres undefined)	none
Oc1ccc(CN2CCc3ccccc3C2)c2cccnc12	Epigenetic derep 3.5µM
CN(C)/N=C/c1ccc(Sc2ccccc2[N+](=O)[O-])o1	D1 antagonist -33
CCOC(=O)N1CCC(N(CCCOC)C(=O)Nc2cccc(OC)c2)CC1	D1 antagonist -31.4
CNC(=O)c1c(NC(=O)c2ccc(S(=O)(=O)N3CCCc4ccccc43)cc2)sc2c1CCN(C)C2	TRHR PAM 33.7, Epigenetic derep 22.4µM, D1 antagonist -57.4
Cc1ccc(S(=O)(=O)CCC(=O)c2cccc([N+](=O)[O-])c2)cc1	D1 antagonist -32 (no result: Epigenetic derep)
O=C(Cc1ccc(F)cc1)NC1CC(=O)N(c2ccccc2)C1 (centres undefined)	none (no result: D1 antagonist)
N#Cc1nc(NCC(F)F)c2ncn(-c3cccc(Cl)c3)c2n1	D1 antagonist -49 (no result: Epigenetic derep)
Cc1onc(-c2ccccc2)c1C(=O)NNC(=S)NC(=O)c1ccc(Br)cc1	D1 ag 134
Cc1ccccc1NC(=O)c1sc2nc(-c3ccncc3)ccc2c1N	D1 ag 48
Cc1nc(-c2ccc(C)c(S(=O)(=O)N3CCC(C(=O)NCc4ccc(F)cc4)CC3)c2)no1	none
O=C(Nc1cccc(F)c1)c1cc(S(=O)(=O)N2CCOCC2)cs1	D1 antagonist -84.4
N#Cc1cccc(NC(=O)c2ccc3c(c2)N(Cc2cccc(Cl)c2)C(=O)c2ccccc2S3(=O)=O)c1	TRHR PAM 31.0
CC1=Nc2cc(C(=O)N3CCCCC3)ccc2Sc2ccc(C)cc21	D1 antagonist -44!
Cc1cccc(-n2ccnc2SCC(=O)Nc2ccccc2C(F)(F)F)c1	D1 antagonist -40
O=C(NCCN1CCN(c2ccccc2)CC1)Nc1ccccc1Br	D1 antagonist -33!
Cc1cc2c(s1)c1cnn(Cc3cccc(Cl)c3F)c(=O)c1n2C	none (no result: Epigenetic derep)
N#Cc1ccc(CS(=O)(=O)c2nnnn2C2CCCCC2)cc1	none (no result: D1 potentiator, TRHR ag, D1 ag, TRHR PAM, D1 antagonist)
O=S(=O)(c1ccc(-c2ccccc2)cc1)N1CCCCC1	D1 antagonist -35.5 (no result: Epigenetic derep)
CCC/C=C/C(C)O (centres undefined)	none (no result: D1 potentiator, TRHR ag, D1 ag, TRHR PAM, D1 antagonist)
N#Cc1c(SCc2ccccc2)sc(C(=O)c2ccccc2)c1N	D1 antagonist -49
O=C(c1cc(-c2ccncc2)nc2ccc(Cl)cc12)N1CCN(Cc2ccc3c(c2)OCO3)CC1	none
Clc1ccc(Cn2c(-c3cccnc3Cl)nc3ccccc32)cc1	D1 antagonist -45
CN(C(=O)c1ccc(Oc2ccc([N+](=O)[O-])cc2)cc1)C1CCCCC1	D1 antagonist -35 (no result: Epigenetic derep)
C=CCc1ccccc1OCC(O)CNC(C)C (centres undefined)	D1 antagonist -36.0
O=C1CC(c2ccc3c(c2)OCO3)c2cc(O)ccc2O1 (centres undefined)	none (no result: D1 potentiator, TRHR ag, D1 ag, TRHR PAM, D1 antagonist)
CC1(C)Cc2cccc(OCC(=O)OCC(=O)Nc3ccc(C(N)=O)cc3)c2O1	D1 antagonist -38.7 (no result: Epigenetic derep)
O=C(NC1CC1)c1ccc(Cn2c(SCc3ccccc3F)nc3cccnc32)cc1	none
CCCSc1nc(-c2ccc(OC)cc2)cc(-c2ccccc2OC)c1C#N	none
CC(CNC(=O)c1ccc2c(c1)nc1n2CCCCC1)c1ccccc1 (centres undefined)	none
Clc1ccccc1Cn1nnc(-c2cccs2)n1	none
O=C(O)C(O)C(O)C(O)C(O)C(=O)O (centres undefined)	none (no result: D1 potentiator, TRHR ag, D1 ag, TRHR PAM, D1 antagonist)
COc1ccccc1C(=O)NCCC(=O)NCCc1ccccc1	D1 antagonist -77 (no result: Epigenetic derep)
COC(=O)c1ccccc1NC(=O)Cn1ncc2c(C)n(Cc3ccc(F)cc3)c(C)c2c1=O	D1 antagonist -71
Cc1noc(/C=C/c2ccc(-c3ccccc3Cl)o2)c1[N+](=O)[O-]	TRHR ag 31.8, D1 ag 133.5, Epigenetic derep 7.08µM
CCOC(=O)C(=CNc1cccc(N)n1)C(=O)OCC	none
CCCC(=O)Nc1nnc(S(=O)(=O)N(C)c2ccccc2)s1	Epigenetic derep inconclusive
CCOC(=O)c1ccc2c(c1)N(Cc1cccc(C(F)(F)F)c1)C(=O)c1ccccc1S2(=O)=O	D1 antagonist -51.2
CCc1cc(C(=O)Nc2sc(C)c(CC)c2C#N)no1	none

Assay outcomes deposited in PubChem BioAssay by National Center for Advancing Translational Sciences (NCATS).
